Experimental data taken from publication PMC5540273 (PLoS ONE, 2017).

Columns and labels:
Settings in all cases: concentration: 1 μM, replicates: in singlicate; n = 1
PFTK1 = test system: T1, PFTK1
T1 construct: gene CDK14

PHKG1 = test system: PHKG1
PHKG2 = test system: PHKG2
PIK3C2B = test system: PIK3C2B
PIK3C2G = test system: PIK3C2G
PIK3CA = test system: PIK3CA
PIK3CB = test system: PIK3CB
PIK3CD = test system: PIK3CD
PIK3CG = test system: PIK3CG
PIK4CB = test system: T2, PIK4CB
T2 construct: gene PI4KB

PIKFYVE = test system: PIKFYVE
PIM1 = test system: PIM1
PIM2 = test system: PIM2
PIM3 = test system: PIM3
PIP5K1A = test system: PIP5K1A
PIP5K1C = test system: PIP5K1C
PIP5K2B = test system: PIP5K2B
PIP5K2C = test system: T3, PIP5K2C
T3 construct: gene PIP4K2C

PKAC-alpha = test system: T4, PKAC-alpha
T4 construct: gene PRKACA

PKAC-beta = test system: T5, PKAC-beta
T5 construct: gene PRKACB
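Note: KINOMEscan kinase panel screen.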

Structure (SMILES) | %Inh (PFTK1) [%] | %Inh (PHKG1) [%] | %Inh (PHKG2) [%] | %Inh (PIK3C2B) [%] | %Inh (PIK3C2G) [%] | %Inh (PIK3CA) [%] | %Inh (PIK3CB) [%] | %Inh (PIK3CD) [%] | %Inh (PIK3CG) [%] | %Inh (PIK4CB) [%] | %Inh (PIKFYVE) [%] | %Inh (PIM1) [%] | %Inh (PIM2) [%] | %Inh (PIM3) [%] | %Inh (PIP5K1A) [%] | %Inh (PIP5K1C) [%] | %Inh (PIP5K2B) [%] | %Inh (PIP5K2C) [%] | %Inh (PKAC-alpha) [%] | %Inh (PKAC-beta) [%]
Cn1ccc2ncnc(Oc3ccc(NC(=O)Nc4ccncc4)c(Cl)c3)c21 | 0 | 0 | 5 | 16 | 43 | 11 | 0 | 26 | 26 | 0 | 8 | 0 | 13 | 1 | 24 | 5 | 11 | 0 | 1 | 2
CCc1nc(-c2cccc(C)c2)c(-c2ccnc(NCc3ccccc3)c2)s1 | 1 | 0 | 22 | 0 | 18 | 0 | 16 | 0 | 0 | 0 | 0 | 21 | 0 | 25 | 0 | 14 | 38 | 0 | 0 | 0
O=c1cc(N2CCOCC2)nc2n(Cc3cccc4ccccc34)ccn12 [GSK2333389] | 0 | 2 | 0 | 0 | 0 | 0 | 99.7 | 89 | 3 | 6 | 0 | 0 | 0 | 0 | 0 | 0 | 40 | 0 | 0 | 8
CCCCCc1nc2c(N)ncnc2n1CCCCC [SKF-97255] | 2 | 9 | 0 | 0 | 0 | 14 | 0 | 0 | 15 | 1 | 0 | 0 | 5 | 7 | 1 | 0 | 0 | 0 | 24 | 0
CN(C1=C(c2ccccc2)C(=O)NC1=O)c1ccccc1 [SB-334860] | 21 | 0 | 0 | 0 | 3 | 0 | 25 | 7 | 10 | 13 | 10 | 19 | 0 | 0 | 8 | 37 | 7 | 10 | 4 | 0
N#Cc1ccc(-c2cc(-c3c[nH]nc3-c3ccccn3)ccn2)cc1 [GW693028] | 19 | 0 | 0 | 0 | 0 | 0 | 0 | 0 | 0 | 0 | 0 | 0 | 0 | 0 | 7 | 71 | 23 | 7 | 0 | 0
O=C(Nc1cccc(-c2nn3ncccc3c2-c2ccnc(Nc3cccc(C(F)(F)F)c3)n2)c1)c1c(F)cccc1F [GSK299495] | 11 | 0 | 0 | 0 | 0 | 0 | 0 | 25 | 0 | 0 | 15 | 0 | 0 | 0 | 18 | 37 | 100 | 68 | 12 | 6
c1ccc(-c2cc(-c3c[nH]nc3-c3ccccn3)ccn2)cc1 [GW576604] | 39 | 0 | 0 | 0 | 0 | 0 | 0 | 0 | 0 | 0 | 0 | 0 | 0 | 0 | 19 | 58 | 0 | 30 | 5 | 0
Nc1nccc(-c2c(-c3ccc(F)cc3)ncn2C2CCN(CC(F)(F)F)CC2)n1 [SB-236560] | 0 | 0 | 0 | 5 | 53 | 0 | 18 | 0 | 66 | 46 | 59 | 0 | 0 | 0 | 47 | 7 | 0 | 60 | 0 | 11
COc1cc(Nc2nccc(N3CCC(NC(=O)c4cccc(NC(C)=O)c4)C3)n2)cc(OC)c1OC (centres unmarked) [GSK1379754] | 18 | 7 | 3 | 100 | 0 | 99.9 | 0 | 0 | 99.9 | 0 | 0 | 0 | 0 | 0 | 0 | 45 | 18 | 92.4 | 3 | 11
Cc1ccc(C(=O)NCC(N)=O)cc1-n1c(C)cc(OCc2ccc(F)cc2F)c(Br)c1=O | 26 | 9 | 1 | 0 | 51 | 0 | 0 | 30 | 0 | 0 | 20 | 23 | 19 | 17 | 14 | 46 | 0 | 31 | 7 | 0
CNc1ncnc2[nH]ncc12 [SKF-18355] | 0 | 0 | 0 | 3 | 0 | 1 | 0 | 0 | 5 | 17 | 11 | 0 | 8 | 0 | 22 | 0 | 0 | 0 | 31 | 16
O=C(NCCNc1ccnc(Nc2ccc(F)cc2)n1)Nc1ccccc1F [GSK1379880] | 13 | 0 | 0 | 0 | 62 | 0 | 0 | 21 | 0 | 13 | 0 | 0 | 0 | 0 | 0 | 24 | 0 | 38 | 8 | 0
NS(=O)(=O)c1cccc(-c2ccc3nccc(-c4cccc(S(N)(=O)=O)c4)c3c2)c1 [GW867253] | 0 | 0 | 5 | 58 | 52 | 38 | 24 | 39 | 88 | 99.1 | 21 | 3 | 0 | 9 | 21 | 0 | 0 | 41 | 0 | 0
COc1ccc(COc2cc(-n3cnc4ccccc43)sc2C(N)=O)cc1 [GSK1024304] | 0 | 0 | 0 | 0 | 0 | 0 | 100 | 0 | 0 | 0 | 0 | 11 | 0 | 0 | 17 | 45 | 5 | 3 | 0 | 0
Cc1c2ccc(N(C)c3ccnc(Nc4cccc(S(N)(=O)=O)c4)n3)cc2nn1Cc1ccccc1.Cl.Cl [GW787226] | 27 | 0 | 0 | 5 | 0 | 0 | 0 | 0 | 0 | 0 | 0 | 0 | 0 | 0 | 0 | 0 | 0 | 0 | 17 | 4
COc1ccc(CNC(=O)NC2CCN(c3ccnc(Nc4ccc(OC)cc4)n3)C2)cc1 (centres unmarked) [GSK1379727] | 9 | 0 | 0 | 0 | 0 | 0 | 0 | 26 | 0 | 2 | 29 | 0 | 0 | 0 | 0 | 57 | 4 | 33 | 0 | 0
Fc1ccc(-c2nn3c(OCC(F)(F)F)cccc3c2-c2ccncc2)cc1 [GW514784] | 3 | 0 | 0 | 0 | 0 | 0 | 0 | 30 | 0 | 0 | 51 | 0 | 0 | 0 | 50 | 69 | 18 | 32 | 6 | 32
O=C(c1ccc(-c2cc(-c3c[nH]nc3-c3ccccn3)ccn2)cc1)N1CCOCC1 [GW812171] | 20 | 1 | 0 | 0 | 0 | 29 | 0 | 0 | 0 | 8 | 0 | 24 | 0 | 15 | 0 | 0 | 0 | 67 | 0 | 3
